NR1D1 modulator = modulates human Rev-erb alpha binding to DNA | Rev-erbα–FITC-DNA binding, fluorescence polarization, 90 min | activity, % at 10 µM | P20393 | 370,000 compounds, 0.79% hits;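 active means activity above about 14%, limit read from the data; passing the limit was not always enough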;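 further: 0% = DMSO wells with 35 nM protein and 100% = DMSO wells with 750 nM protein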
ssDAF-12 act = S. stercoralis DAF-12 activation, primary screen; HEK293 ssDAF-12/GRIP1 lit1-tk-luc reporter, luminescence; % of 3 µM dafachronic acid response; activation, % at 6.8 µM; 370,000 compounds, 1% hits; AID 652126;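 active means activation above the mean over all tested compounds plus 3 SD, cut at about 0.9% in these data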;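 further: 0% = DMSO-only wells and 100% = 3 µM delta7-dafachronic acid wells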
DAX1 inh-1 = blocks DAX1 repression of SF-1 activated StAR promoter. AID 652010. inhibition, % at 6.8 µM. 370,000 compounds, 1.1% hits. HEK293T StAR-luciferase reporter, SF-1/DAX-1 repression relief;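 active means inhibition above the mean over all tested compounds plus 3 SD, cut at about 3.6% in these data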;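 further: 0% = DAX-1 cells with DMSO and 100% = cells lacking DAX-1 with DMSO; higher inhibition means more luminescence from relief of DAX-1 repression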
hcDAF-12 act = activates DAF-12 receptor from parasite H. contortus; HEK293 hcDAF-12 lit1-tk-luc reporter, luminescence; 0% DMSO, 100% Δ7-dafachronic acid; activation, % at 6.8 µM; 370,000 compounds, 1.4% hits;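 active means activation above the mean of all tested compounds plus 3 SD, cut at about 5.5% in these data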;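 further: 100% = response to 3 µM Δ7-dafachronic acid high control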
hgDAF12 agonist = agonists of H. glycines DAF-12 nuclear receptor; HEK293 GAL4-hgDAF12 UAS-luciferase reporter, agonist luminescence; normalized to butyrate control; activation, % at 6.8 µM; 370,000 compounds, 1.8% hits;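 active means activation above a cutoff set at the mean of all screened compounds plus 3 SD, cut at about 10% in these data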;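 further: 0% = DMSO wells and 100% = sodium butyrate wells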
DAX1 inh-2 = inhibitors of human orphan nuclear receptor DAX1 (NR0B1); P51843; HEK293 Gal4-DAX1 luciferase reporter, luminescence; inhibition, % at 6.75 µM; 340,000 compounds, 0.99% hits;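 active means inhibition above the mean over all tested compounds plus 3 SD, cut at about 4.2% in these data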;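 further: 0% = DAX1-transfected cells with DMSO and 100% = empty-vector control cells with DMSO; inhibition shows as a rise in luminescence from relieved DAX1 repression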
Target sequence (P51843 207-470 limits assumed): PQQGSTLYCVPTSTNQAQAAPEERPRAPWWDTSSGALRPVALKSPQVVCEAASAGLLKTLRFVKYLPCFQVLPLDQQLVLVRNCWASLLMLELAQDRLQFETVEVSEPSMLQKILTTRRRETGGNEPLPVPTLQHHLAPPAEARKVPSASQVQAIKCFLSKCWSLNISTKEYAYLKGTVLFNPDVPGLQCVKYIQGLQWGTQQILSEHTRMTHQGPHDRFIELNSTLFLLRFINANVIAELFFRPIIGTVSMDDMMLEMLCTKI
Starred values were filed as active, the others as inactive; / = not tested or not shown. An excerpt weighted towards active compounds, which were near 4.8% of everything screened.

SMILES	NR1D1 modulator	ssDAF-12 act	DAX1 inh-1	hcDAF-12 act	hgDAF12 agonist	DAX1 inh-2
O=C(N/N=C/c1ccc(OC(=O)c2ccccc2Br)cc1)c1ccccn1	2	0	5.8*	5	10	1
O=C(O)c1[nH]c2ccccc2c1C(c1c(F)cccc1Cl)c1c(C(=O)O)[nH]c2ccccc12	-2	-1	0	-1	5	1
C#CCN1CCc2onc(-c3ccc(Br)cc3)c2C1=O	-3	-1	1	-2	6	/
C[C@@H]1CC2C3C[C@H](F)C4=CC(=O)C=C[C@]4(C)[C@@]3(F)[C@@H](O)C[C@]2(C)[C@@]1(O)C(=O)COC(=O)C(C)(C)C (stereo not given in full)	-1	/	/	/	/	/
CC(=O)Nc1nnc(-c2ccc3c(c2)CCCC3)o1	1	0	3.8*	2	11*	1
CN1C(=O)c2ccc(C(=O)NC3CCCCC3)cc2C1=O	-1	1.0*	-1	0	2	2
COc1ccc2[nH]c3c(c2c1)CCNC3=O	2	-2	0	1	11*	1
Nc1[nH]c(C(=O)c2ccccc2)c(-c2ccccn2)c1C(=O)c1c[nH]c2ccc(Br)cc12	2	-1	/	0	1	/
CC1=NN(C(N)=S)C(=O)C1N=Nc1cccc(Cl)c1C (stereo not given)	14	1	0	5	2	1
CCCC(=O)Nc1cc(=O)n(C)c(=O)n1C	-5	-2	0	-1	-1	1
COC(=O)[C@]12C[C@H](CC(=O)NCc3ccc(C)o3)C(=O)N(CCC3=CCCCC3)C1=C[C@H](C(C)C)O[C@@H]2C1CC1	-3	2.1*	0	-1	-1	/
Cc1cc(-c2n[nH]c(=S)n2N=Cc2ccc(-c3ccccc3)cc2)n[nH]1	7	-1	-1	0	1	/
CCOC(=O)/C(=C\c1c[nH]c2ccccc12)NC(C)=O	7	1.4*	0	3	-3	0
COc1ccc2cc3c(N)nn(C(=O)c4ccc(F)cc4)c3nc2c1	-5	-2	0	-1	12*	0
O=C(CN1CCOCC1)NN1CC(=O)N(c2ccc(Cl)cc2)CC1=O	1	-1	0	0	0	5.6*
CCCCn1c(N)c(N(CCOC)C(=O)CSc2ccccc2C)c(=O)[nH]c1=O	2	0	0	-1	3	5.3*
Cc1ccccc1Nc1nc(N)nc(COC(=O)c2ccco2)n1	4	0	2	3	12*	3
O=C(O)c1cccc(-c2csc(C(O)c3ccc(F)cc3)n2)c1 (stereo not given)	3	0	4.2*	2	6	/
C=CCn1c(SCC(=O)Nc2ccc(F)cc2F)nc2c([nH]c3ccccc32)c1=O	2	1.9*	-1	3	1	0
CCCCNC(=O)C[C@H]1C[C@@]2(C(=O)OC)C(=C[C@H](C(C)(C)C)O[C@@H]2C)N(Cc2ccccc2)C1=O	-2	-1	-1	1	1	/
Cn1c(SCC(=O)Nc2ccc3c(c2)n(C)c(=O)n3C)nnc1-c1ccncc1	1	-1	0	-1	-1	0
O=c1c(-c2ccc(Cl)cc2)[n+]([O-])c2ccccc2n1O	0	0	0	0	2	-1
COc1ccc(N/C(C)=C/C(=S)Nc2ccccc2)cc1	3	0	1	10*	19*	-1
CCn1ccc(C(=O)Nc2ccc(Cl)cn2)n1	3	-1	4.2*	2	9	2
CC(=O)Oc1oc(-c2ccccc2)nc1/C=N/c1ccccn1	-5	-1	2	2	6	5.1*
SMILES	NR1D1 modulator	ssDAF-12 act	DAX1 inh-1	hcDAF-12 act	hgDAF12 agonist	DAX1 inh-2
CCOC(=O)N1CCN(C(=O)c2cc3c(s2)-c2c(C)cccc2OC3)CC1	1	-1	0	-1	-2	1
Brc1cccc2sc(N3CCCC3)nc12	-6	1	1	3	11*	1
COC(=O)[C@]12C[C@H](CC(=O)N3CCSCC3)C(=O)N(CCC3=CCCCC3)C1=C[C@H](C1CCCC1)O[C@@H]2C	-3	-2	-1	-1	8	/
C[C@@H]1ON(C)[C@H]2C[C@H]3c4[nH]c5cccc(-c6ccc7c(c6)OCO7)c5c4CCN3C(=O)[C@@H]12	3	-1	-1	-1	-2	/
O=C(O)c1ccc(N=NN2CCCC2)cc1	4	0	2	2	5	-1
O=C(Nc1ccc2c(c1)OCO2)c1c(F)cccc1F	4	-1	2	6	13*	1
CSc1ccccc1NC(=O)COC(=O)c1c[nH]c(=O)[nH]c1=O	-4	-1	0	0	2	5.5*
CCN(CC)S(=O)(=O)c1ccc(C)c(NC(=O)/C=C/c2cccs2)c1	-2	-1	-1	0	-4	-2
CC(=O)Nc1ccc(NC(C)=C(C#N)C#N)cc1	5	-1	0	1	-2	4.3*
c1ccc(-c2nnc(-c3ccccn3)c(-c3ccccn3)n2)nc1	-2	-1	-1	-1	-2	/
O=C(Nc1c(-c2ccccc2)nc2ncccn12)C1CC1	1	-1	1	1	-3	/
Cc1nc2ccccc2c(=O)n1/N=C/c1ccc(O)cc1O	9	0	0	1	3	0
Cc1ccc(C(=O)N/N=C/c2cc(Br)ccc2O)cn1	2	-2	-2	-2	-11	-4
COc1cc(/C=N/NC(=O)c2cccnc2)cc2c1OCO2	2	-2	4.1*	1	1	0
O=C(COc1ccc(CO)cc1)Nc1ccc(F)cc1	-1	0	-1	0	8	2
O=C(NC1CCCCN(Cc2ccc(OC(F)(F)F)cc2)C1=O)c1ccc(F)c(F)c1 (stereo not given)	-5	-1	0	0	3	/
CC(=O)c1cccc(NC(=O)C2CCN(C(=O)c3ccc([N+](=O)[O-])cc3)CC2)c1	-1	2.3*	0	4	4	1
CC1(C)CC(C(=O)NCCC(c2ccccc2)c2ccco2)CCO1 (stereo not given)	0	-1	1	-2	1	1
Cc1cc(C)cc(NC(=O)c2cc(Cl)sc2Cl)c1	0	-1	0	-2	2	-1
COc1ccc(-c2nc(CSCC(=O)N3CCN(C)CC3)c(C)o2)cc1OC	7	-1	0	-1	-3	6.1*
O=C1c2sc3nc4n(c(=O)c3c2CCC1Br)CCCCC4 (stereo not given)	-4	0	1	3	5	1
CCC(C)[C@H](NC(=O)[C@H](CC(C)C)NC(=O)OC(C)(C)C)C(=O)N[C@@H](Cc1ccccc1)C(=O)OC (stereo not given in full)	0	-1	0	0	2	/
COC(=O)c1ccccc1NC(=O)CS(=O)(=O)Cc1nc(-c2ccc(C)cc2)oc1C	-7	1.1*	1	3	-2	-1
COc1ccc(OCC(=O)N2CCc3ccccc32)c([N+](=O)[O-])c1	-3	0	4	5.6*	5	2
O=C(NS(=O)(=O)Nc1ccccn1)c1c[nH]c2ccccc12	0	1.0*	0	6	3	1
